# Reference: the supplement of paper PMC4466140
# Legend:
# Assay in all cases: SPOT peptide array binding signal intensity (averaged, normalized) (arbitrary units (background-subtracted, floor 0; scale differs between SH3 domains)); higher = stronger binding of the SH3 domain to the peptide
# AgAbp1 = target: AgAbp1
# Summary of the method: (§1)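 GST-fused SH3 domains from four yeast species were expressed in E. coli BL21(DE3), purified on glutathione Sepharose and incubated at 10 μg/ml overnight at 4°C in TBS-based blocking buffer on cellulose membranes carrying synthetic 15-mer peptides, with cysteines replaced by serines. Bound protein was detected with anti-GST antibody, an HRP anti-mouse secondary and luminol, then imaged and quantified with Genespotter. Binding signal is the normalized, background-subtracted spot intensity averaged over replicates, in arbitrary units that differ between domains.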
# AgBbc1 = target: AgBbc1
# Summary of the method: as §1
# AgBem1-D1 = target: AgBem1-D1
# Summary of the method: as §1
# AgBzz1-D1 = target: AgBzz1-D1
# Summary of the method: as §1
# AgBzz1-D2 = target: AgBzz1-D2
# Summary of the method: as §1
# AgCyk3 = target: AgCyk3
# Summary of the method: as §1
# AgFus1 = target: AgFus1
# Summary of the method: as §1
# AgHof1 = target: AgHof1
# Summary of the method: as §1
# AgHse1 = target: AgHse1
# Summary of the method: as §1
# AgLsb1 = target: AgLsb1
# Summary of the method: as §1
# AgLsb4 = target: AgLsb4
# Summary of the method: as §1
# AgMyo5 = target: AgMyo5
# Summary of the method: as §1
# AgNbp2 = target: AgNbp2
# Summary of the method: as §1
# AgRvs167 = target: AgRvs167
# Summary of the method: as §1
# AgSho1 = target: AgSho1
# Summary of the method: as §1
# AgSla1-D1-D2 = target: AgSla1-D1-D2
# Summary of the method: as §1
# AgSla1-D3 = target: AgSla1-D3
# Summary of the method: as §1
# CaAbp1-D1 = target: CaAbp1-D1
# Summary of the method: as §1
# CaAbp1-D2 = target: CaAbp1-D2
# Summary of the method: as §1
# CaBbc1 = target: CaBbc1
# Summary of the method: as §1
# CaBem1-D1 = target: CaBem1-D1
# Summary of the method: as §1
# CaBzz1-D1 = target: CaBzz1-D1
# Summary of the method: as §1
# CaBzz1-D2 = target: CaBzz1-D2
# Summary of the method: as §1
# CaCyk3 = target: CaCyk3
# Summary of the method: as §1
# CaFus1 = target: CaFus1
# Summary of the method: as §1
# CaHof1 = target: CaHof1
# Summary of the method: as §1
# CaHse1 = target: CaHse1
# Summary of the method: as §1
# CaLsb1 = target: CaLsb1
# Summary of the method: as §1
# CaLsb4 = target: CaLsb4
# Summary of the method: as §1
# CaMyo5 = target: CaMyo5
# Summary of the method: as §1
# CaNbp2 = target: CaNbp2
# Summary of the method: as §1
# CaRvs167 = target: CaRvs167
# Summary of the method: as §1
# CaRvs167-3 = target: CaRvs167-3
# Summary of the method: as §1
# CaSho1 = target: CaSho1
# Summary of the method: as §1
# CaSla1-D1-D2 = target: CaSla1-D1-D2
# Summary of the method: as §1
# CaSla1-D3 = target: CaSla1-D3
# Summary of the method: as §1
# ScAbp1 = target: ScAbp1
# Summary of the method: as §1
# ScBbc1 = target: ScBbc1
# Summary of the method: as §1
# ScBem1-D1 = target: ScBem1-D1
# Summary of the method: as §1
# ScBzz1-D1 = target: ScBzz1-D1
# Summary of the method: as §1
# ScBzz1-D2 = target: ScBzz1-D2
# Summary of the method: as §1
# ScCyk3 = target: ScCyk3
# Summary of the method: as §1
# ScFus1 = target: ScFus1
# Summary of the method: as §1
# ScHof1 = target: ScHof1
# Summary of the method: as §1
# ScHse1 = target: ScHse1
# Summary of the method: as §1
# ScLsb1 = target: ScLsb1
# Summary of the method: as §1
# ScLsb2 = target: ScLsb2
# Summary of the method: as §1
# ScLsb3 = target: ScLsb3
# Summary of the method: as §1
# ScLsb4 = target: ScLsb4
# Summary of the method: as §1
# ScMyo3 = target: ScMyo3
# Summary of the method: as §1
# ScMyo5 = target: ScMyo5
# Summary of the method: as §1
# ScNbp2 = target: ScNbp2
# Summary of the method: as §1
# ScPex13 = target: ScPex13
# Summary of the method: as §1
# ScRvs167 = target: ScRvs167
# Summary of the method: as §1
# ScSho1 = target: ScSho1
# Summary of the method: as §1
# ScSla1-D1-D2 = target: ScSla1-D1-D2
# Summary of the method: as §1
# ScSla1-D3 = target: ScSla1-D3
# Summary of the method: as §1
# SpAbp1-D1 = target: SpAbp1-D1
# Summary of the method: as §1
# SpBbc1 = target: SpBbc1
# Summary of the method: as §1
# SpBzz1-D1 = target: SpBzz1-D1
# Summary of the method: as §1
# SpBzz1-D2 = target: SpBzz1-D2
# Summary of the method: as §1
# SpCyk3 = target: SpCyk3
# Summary of the method: as §1
# SpHof1 = target: SpHof1
# Summary of the method: as §1
# SpHof1-2 = target: SpHof1-2
# Summary of the method: as §1
# SpHof1-3 = target: SpHof1-3
# Summary of the method: as §1
# SpHse1 = target: SpHse1
# Summary of the method: as §1
# SpLsb1 = target: SpLsb1
# Summary of the method: as §1
# SpLsb4 = target: SpLsb4
# Summary of the method: as §1
# SpMyo1 = target: SpMyo1
# Summary of the method: as §1
# SpNbp2 = target: SpNbp2
# Summary of the method: as §1
# SpPex13 = target: SpPex13
# Summary of the method: as §1
# SpRvs167 = target: SpRvs167
# Summary of the method: as §1
# SpSla1-D1-D2 = target: SpSla1-D1-D2
# Summary of the method: as §1
# SpSla1-D3 = target: SpSla1-D3
# Summary of the method: as §1
binder,measurement,setting,value
DGNEEKPLLPTRPNK,SPOT peptide array binding signal intensity,AgAbp1,≤ 0
same,SPOT peptide array binding signal intensity,AgBbc1,977
same,SPOT peptide array binding signal intensity,AgBem1-D1,≤ 0
same,SPOT peptide array binding signal intensity,AgBzz1-D1,9.5
same,SPOT peptide array binding signal intensity,AgBzz1-D2,17.5
same,SPOT peptide array binding signal intensity,AgCyk3,≤ 0
same,SPOT peptide array binding signal intensity,AgFus1,≤ 0
same,SPOT peptide array binding signal intensity,AgHof1,23.8
same,SPOT peptide array binding signal intensity,AgHse1,≤ 0
same,SPOT peptide array binding signal intensity,AgLsb1,47.2
same,SPOT peptide array binding signal intensity,AgLsb4,1730
same,SPOT peptide array binding signal intensity,AgMyo5,0.25
same,SPOT peptide array binding signal intensity,AgNbp2,≤ 0
same,SPOT peptide array binding signal intensity,AgRvs167,43.8
same,SPOT peptide array binding signal intensity,AgSho1,≤ 0
same,SPOT peptide array binding signal intensity,AgSla1-D1-D2,≤ 0
same,SPOT peptide array binding signal intensity,AgSla1-D3,≤ 0
same,SPOT peptide array binding signal intensity,CaAbp1-D1,≤ 0
same,SPOT peptide array binding signal intensity,CaAbp1-D2,≤ 0
same,SPOT peptide array binding signal intensity,CaBbc1,844
same,SPOT peptide array binding signal intensity,CaBem1-D1,≤ 0
same,SPOT peptide array binding signal intensity,CaBzz1-D1,18
same,SPOT peptide array binding signal intensity,CaBzz1-D2,1.75
same,SPOT peptide array binding signal intensity,CaCyk3,7
same,SPOT peptide array binding signal intensity,CaFus1,≤ 0
same,SPOT peptide array binding signal intensity,CaHof1,0.5
same,SPOT peptide array binding signal intensity,CaHse1,6.38
same,SPOT peptide array binding signal intensity,CaLsb1,≤ 0
same,SPOT peptide array binding signal intensity,CaLsb4,3160
same,SPOT peptide array binding signal intensity,CaMyo5,≤ 0
NQARKPFLLPATELS,SPOT peptide array binding signal intensity,AgAbp1,≤ 0
same,SPOT peptide array binding signal intensity,AgBbc1,≤ 0
same,SPOT peptide array binding signal intensity,AgBem1-D1,23.5
same,SPOT peptide array binding signal intensity,AgBzz1-D1,19
same,SPOT peptide array binding signal intensity,AgBzz1-D2,16.5
same,SPOT peptide array binding signal intensity,AgCyk3,≤ 0
same,SPOT peptide array binding signal intensity,AgFus1,≤ 0
same,SPOT peptide array binding signal intensity,AgHof1,11.8
same,SPOT peptide array binding signal intensity,AgHse1,454
same,SPOT peptide array binding signal intensity,AgLsb1,295
same,SPOT peptide array binding signal intensity,AgLsb4,≤ 0
same,SPOT peptide array binding signal intensity,AgMyo5,2
same,SPOT peptide array binding signal intensity,AgNbp2,5
same,SPOT peptide array binding signal intensity,AgRvs167,≤ 0
same,SPOT peptide array binding signal intensity,AgSho1,≤ 0
same,SPOT peptide array binding signal intensity,AgSla1-D1-D2,3
same,SPOT peptide array binding signal intensity,AgSla1-D3,0.5
same,SPOT peptide array binding signal intensity,CaAbp1-D1,225
same,SPOT peptide array binding signal intensity,CaAbp1-D2,17
same,SPOT peptide array binding signal intensity,CaBbc1,≤ 0
same,SPOT peptide array binding signal intensity,CaBem1-D1,≤ 0
same,SPOT peptide array binding signal intensity,CaBzz1-D1,≤ 0
same,SPOT peptide array binding signal intensity,CaBzz1-D2,≤ 0
same,SPOT peptide array binding signal intensity,CaCyk3,1
same,SPOT peptide array binding signal intensity,CaFus1,228
same,SPOT peptide array binding signal intensity,CaHof1,≤ 0
same,SPOT peptide array binding signal intensity,CaHse1,4.75
same,SPOT peptide array binding signal intensity,CaLsb1,0.5
same,SPOT peptide array binding signal intensity,CaLsb4,≤ 0
same,SPOT peptide array binding signal intensity,CaMyo5,3.75
same,SPOT peptide array binding signal intensity,CaNbp2,100
same,SPOT peptide array binding signal intensity,CaRvs167,0.333
same,SPOT peptide array binding signal intensity,CaRvs167-3,4.5
same,SPOT peptide array binding signal intensity,CaSho1,28.5
same,SPOT peptide array binding signal intensity,CaSla1-D1-D2,≤ 0
same,SPOT peptide array binding signal intensity,CaSla1-D3,≤ 0
same,SPOT peptide array binding signal intensity,ScAbp1,59.5
same,SPOT peptide array binding signal intensity,ScBbc1,3.75
same,SPOT peptide array binding signal intensity,ScBem1-D1,3.5
same,SPOT peptide array binding signal intensity,ScBzz1-D1,13
same,SPOT peptide array binding signal intensity,ScBzz1-D2,6.5
same,SPOT peptide array binding signal intensity,ScCyk3,8
same,SPOT peptide array binding signal intensity,ScFus1,15
same,SPOT peptide array binding signal intensity,ScHof1,0.5
same,SPOT peptide array binding signal intensity,ScHse1,1630
same,SPOT peptide array binding signal intensity,ScLsb1,23.5
same,SPOT peptide array binding signal intensity,ScLsb2,≤ 0
same,SPOT peptide array binding signal intensity,ScLsb3,≤ 0
same,SPOT peptide array binding signal intensity,ScLsb4,≤ 0
same,SPOT peptide array binding signal intensity,ScMyo3,≤ 0
same,SPOT peptide array binding signal intensity,ScMyo5,≤ 0
same,SPOT peptide array binding signal intensity,ScNbp2,≤ 0
same,SPOT peptide array binding signal intensity,ScPex13,≤ 0
same,SPOT peptide array binding signal intensity,ScRvs167,4.67
same,SPOT peptide array binding signal intensity,ScSho1,105
same,SPOT peptide array binding signal intensity,ScSla1-D1-D2,≤ 0
same,SPOT peptide array binding signal intensity,ScSla1-D3,8
same,SPOT peptide array binding signal intensity,SpAbp1-D1,34
same,SPOT peptide array binding signal intensity,SpBbc1,≤ 0
same,SPOT peptide array binding signal intensity,SpBzz1-D1,≤ 0
same,SPOT peptide array binding signal intensity,SpBzz1-D2,≤ 0
same,SPOT peptide array binding signal intensity,SpCyk3,1
same,SPOT peptide array binding signal intensity,SpHof1,24.5
same,SPOT peptide array binding signal intensity,SpHof1-2,0.5
same,SPOT peptide array binding signal intensity,SpHof1-3,870
same,SPOT peptide array binding signal intensity,SpHse1,770
same,SPOT peptide array binding signal intensity,SpLsb1,11
same,SPOT peptide array binding signal intensity,SpLsb4,≤ 0
same,SPOT peptide array binding signal intensity,SpMyo1,≤ 0
same,SPOT peptide array binding signal intensity,SpNbp2,7
same,SPOT peptide array binding signal intensity,SpPex13,≤ 0
same,SPOT peptide array binding signal intensity,SpRvs167,≤ 0
same,SPOT peptide array binding signal intensity,SpSla1-D1-D2,≤ 0
same,SPOT peptide array binding signal intensity,SpSla1-D3,≤ 0
SRQAIPPPVPNRPGG,SPOT peptide array binding signal intensity,SpBzz1-D2,59.5
same,SPOT peptide array binding signal intensity,SpCyk3,3
same,SPOT peptide array binding signal intensity,SpHof1,≤ 0
same,SPOT peptide array binding signal intensity,SpHof1-2,≤ 0
same,SPOT peptide array binding signal intensity,SpHof1-3,126
same,SPOT peptide array binding signal intensity,SpHse1,≤ 0
same,SPOT peptide array binding signal intensity,SpLsb1,1260
same,SPOT peptide array binding signal intensity,SpLsb4,4790
same,SPOT peptide array binding signal intensity,SpMyo1,120
same,SPOT peptide array binding signal intensity,SpNbp2,≤ 0
same,SPOT peptide array binding signal intensity,SpPex13,≤ 0
same,SPOT peptide array binding signal intensity,SpRvs167,2220
same,SPOT peptide array binding signal intensity,SpSla1-D1-D2,5
same,SPOT peptide array binding signal intensity,SpSla1-D3,≤ 0
